Reference: PubChem BioAssay (NCI)
The panel holds about 79,000 compounds, 15% with a hit somewhere; the sample as a whole holds those more often. Active and inactive are the calls of the source. Cut-off read from the data, not from the text of the source: active = growth inhibition above about 70%; inactive = the rest.

Legend:
[1] = NCI Yeast Anticancer Drug Screen. Data for the rad52 strain (AID 147);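 note: 0% = growth of vehicle-treated control cultures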; conditions: S. cerevisiae rad52 mutant growth inhibition, active compounds read high
Procedure, shortened: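 The repair-mutant yeast strain was incubated with compounds, then growth was read and inhibition derived relative to vehicle.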

[2] = NCI Yeast Anticancer Drug Screen. Data for the wt1 strain (AID 149);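 note: 0% = growth of vehicle-treated wt1 cultures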; conditions: S. cerevisiae wt1 strain (SPY 50644) growth inhibition, active compounds read high
Procedure, shortened: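 Yeast wt1 strain exposed to compounds; growth inhibition measured relative to vehicle-treated controls.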

[3] = NCI Yeast Anticancer Drug Screen. Data for the rad50EPP+ strain (AID 151);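 note: 0% = growth of vehicle-treated control cultures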; conditions: S. cerevisiae rad50 mutant strain, active compounds read high
Procedure, shortened: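 Vehicle-normalised growth inhibition; rad50EPP+ yeast strain, altered in DNA damage repair, compound-treated.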

[4] = NCI Yeast Anticancer Drug Screen. Data for the mgt1 strain (AID 153); conditions: S. cerevisiae mgt1 mutant growth inhibition, active compounds read high
Procedure, shortened: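 Vehicle-normalized growth inhibition is determined in mgt1 yeast, a strain selected for a defined alteration in DNA repair or cell cycle control.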

[5] = NCI Yeast Anticancer Drug Screen. Data for the rad50 strain (AID 155);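 note: 0% = growth of vehicle-only cultures of the same strain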; conditions: S. cerevisiae rad50 strain growth inhibition, active compounds read high
Procedure, shortened: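 Yeast carrying a defined DNA repair defect were exposed to test compounds, and growth was compared with vehicle-treated controls to give percent inhibition.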

[6] = NCI Yeast Anticancer Drug Screen. Data for the mec2-1 strain (AID 157); conditions: S. cerevisiae mec2-1 strain, active compounds read high
Procedure, shortened: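 Mutant yeast (mec2-1) grown with compound; growth inhibition relative to vehicle control reported.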

[7] = NCI Yeast Anticancer Drug Screen. Data for the rad14 strain (AID 159);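 note: 0% = growth of vehicle-treated control cultures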; conditions: S. cerevisiae rad14 strain growth inhibition, active compounds read high
Procedure, shortened: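 Yeast cells carrying a defined DNA-repair defect were exposed to compounds, and growth inhibition was calculated relative to vehicle-treated control cultures.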

[8] = NCI Yeast Anticancer Drug Screen. Data for the sgs1 mgt1 strain (AID 161);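 note: 0% = growth of cultures given vehicle only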; conditions: S. cerevisiae sgs1 mgt1 strain, active compounds read high
Procedure, shortened: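 Growth of a repair-deficient yeast mutant was monitored after compound treatment and expressed as inhibition relative to vehicle-treated cultures.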

[9] = NCI Yeast Anticancer Drug Screen. Data for the CLN2oe strain (AID 163);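 note: 0% = growth of vehicle-only control cultures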; conditions: S. cerevisiae CLN2oe strain, active compounds read high
Procedure, shortened: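 Compounds are applied to yeast harbouring a defined cell-cycle control change; reduced growth compared with vehicle-treated controls gives the value.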

[10] = NCI Yeast Anticancer Drug Screen. Data for the cln2 rad14 strain (AID 165);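 note: 0% = growth equal to vehicle treated cultures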; conditions: S. cerevisiae cln2 rad14 strain, active compounds read high
Procedure, shortened: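 Readout is yeast growth inhibition versus vehicle-treated controls, using a strain with cln2 and rad14 alterations exposed to compound.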

[11] = NCI Yeast Anticancer Drug Screen. Data for the bub3 strain (AID 167); conditions: S. cerevisiae bub3 mutant strain, active compounds read high
Procedure, shortened: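 Compounds were applied to a genetically altered yeast strain carrying a cell-cycle control defect. Growth inhibition was scored against vehicle-treated controls.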

[12] = NCI Yeast Anticancer Drug Screen. Data for the wt2 strain (AID 169);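 note: 0% = growth of vehicle-treated yeast cultures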; conditions: S. cerevisiae wt2 strain growth inhibition, active compounds read high
Procedure, shortened: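 Against vehicle-treated controls, the growth of yeast exposed to each compound was compared, and the inhibition was recorded.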

[13] = NCI Yeast Anticancer Drug Screen. Data for the mlh1 strain (AID 171);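 note: 0% = growth of vehicle-treated control cultures of the same strain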; conditions: S. cerevisiae mlh1 strain growth inhibition, active compounds read high
Procedure, shortened: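 Measured: yeast growth. Reference: vehicle-treated controls. Organism: strain with a defined alteration affecting DNA damage repair or cell cycle control, treated with compound.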

[14] = NCI Yeast Anticancer Drug Screen. Data for the sgs1 strain (AID 173);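 note: 0% = growth of vehicle-only control cultures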; conditions: S. cerevisiae sgs1 mutant, active compounds read high
Procedure, shortened: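 Each compound was added to cultures of the altered yeast strain. Growth was recorded, and inhibition was derived by comparison with vehicle controls.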

[15] = NCI Yeast Anticancer Drug Screen. Data for the mlh1 rad18 strain (AID 175); conditions: S. cerevisiae mlh1 rad18 strain growth inhibition, active compounds read high
Procedure, shortened: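 Genetically defined yeast (DNA repair-deficient) exposed to compounds; growth inhibition determined relative to vehicle.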

[16] = NCI Yeast Anticancer Drug Screen. Data for the rad18 strain (AID 177); conditions: S. cerevisiae rad18 mutant growth inhibition, active compounds read high
Procedure, shortened: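 Vehicle-treated cultures served as the baseline for scoring compound-induced growth inhibition in DNA-repair-mutant yeast.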

[17] = at 5.0 µM (retest, dose inferred, filed as 0.5)
[18] = at 50.0 µM (retest, dose inferred, filed as 5.0)

Measured: growth inhibition

CCOc1c(N=Nc2ccccc2OC)c(C)nn1C(=S)S
active: [1]; at 100.0 µM 79% | [3]; at 100.0 µM 79% | [4]; at 100.0 µM 74% | [5]; at 50.0 µM 98.5% | [6]; at 50.0 µM 97.8% | [7]; at 100.0 µM 78% | [8]; at 50.0 µM 97.7% | [10]; at 50.0 µM 98% | [11]; at 50.0 µM 98% | [12]; at 100.0 µM 75% | [14]; at 100.0 µM 86% | [15]; at 50.0 µM 98.3% | [16]; at 100.0 µM 70%
inactive: [1]; at 1.2 µM 0% | [1]; at 3.7 µM 3% | [1]; at 11.0 µM 11% | [1]; at 33.0 µM 39% | [2]; at 1.2 µM -1% | [2]; at 3.7 µM 1% | [2]; at 11.0 µM 4% | [2]; at 33.0 µM 17% | [2]; at 100.0 µM 52% | [3]; at 1.2 µM 2% | [3]; at 3.7 µM 14% | [3]; at 11.0 µM 26% | [3]; at 33.0 µM 54% | [4]; at 1.2 µM -2% | [4]; at 3.7 µM 1% | [4]; at 11.0 µM 3% | [4]; at 33.0 µM 18% | [5]; at 1.2 µM -1% | [5]; at 3.7 µM -1% | [5]; [17] -2% | [5]; at 11.0 µM 8% | [5]; at 33.0 µM 22% | [5]; [18] 36% | [5]; at 100.0 µM 65% | [6]; at 1.2 µM -1% | [6]; at 3.7 µM 0% | [6]; [17] -7% | [6]; at 11.0 µM 2% | [6]; at 33.0 µM 19% | [6]; [18] 4% | [6]; at 100.0 µM 60% | [7]; at 1.2 µM 4% | [7]; at 3.7 µM -1% | [7]; at 11.0 µM 4% | [7]; at 33.0 µM 4% | [8]; [17] 4% | [8]; [18] 49% | [9]; at 1.2 µM -6% | [9]; at 3.7 µM 0% | [9]; at 11.0 µM -3% | [9]; at 33.0 µM 7% | [9]; at 100.0 µM 59% | [10]; [17] -45% | [10]; [18] 4% | [11]; at 1.2 µM -7% | [11]; at 3.7 µM -1% | [11]; [17] -25% | [11]; at 11.0 µM 15% | [11]; at 33.0 µM 34% | [11]; [18] 50% | [11]; at 100.0 µM 67% | [12]; at 1.2 µM 0% | [12]; at 3.7 µM 3% | [12]; at 11.0 µM 10% | [12]; at 33.0 µM 32% | [13]; at 1.2 µM -3% | [13]; at 3.7 µM 0% | [13]; at 11.0 µM 4% | [13]; at 33.0 µM 4% | [13]; at 100.0 µM 65% | [14]; at 1.2 µM -1% | [14]; at 3.7 µM 3% | [14]; at 11.0 µM 14% | [14]; at 33.0 µM 45% | [15]; [17] -30% | [15]; [18] 56% | [16]; at 1.2 µM -11% | [16]; at 3.7 µM -3% | [16]; at 11.0 µM 4% | [16]; at 33.0 µM 32%

CC(=O)OC1CCC2(C)C(=CC(C3C=C4CC(OC(C)=O)CCC4(C)C4=C3C3CC5OC6(CCC(C)CO6)C(C)C5C3(C)CC4)C3=C2CCC2(C)C3CC3OC4(CCC(C)CO4)C(C)C32)C1 (stereo unspecified)
active: [1]; at 100.0 µM 88% | [3]; at 100.0 µM 76% | [4]; at 100.0 µM 83% | [5]; at 50.0 µM 91.3% | [6]; at 100.0 µM 75% | [7]; at 100.0 µM 84% | [8]; at 50.0 µM 90.7% | [11]; at 50.0 µM 74.2% | [12]; at 100.0 µM 93% | [14]; at 100.0 µM 72% | [15]; [18] 88% | [15]; at 50.0 µM 82.5%
inactive: [1]; at 1.2 µM 0% | [1]; at 3.7 µM 3% | [1]; at 11.0 µM 7% | [1]; at 33.0 µM 20% | [2]; at 1.2 µM 1% | [2]; at 3.7 µM -1% | [2]; at 11.0 µM 0% | [2]; at 33.0 µM 9% | [2]; at 100.0 µM 11% | [3]; at 1.2 µM 1% | [3]; at 3.7 µM 2% | [3]; at 11.0 µM 25% | [3]; at 33.0 µM 65% | [4]; at 1.2 µM 1% | [4]; at 3.7 µM -3% | [4]; at 11.0 µM -2% | [4]; at 33.0 µM 24% | [5]; at 1.2 µM 0% | [5]; at 3.7 µM 1% | [5]; [17] -7% | [5]; at 11.0 µM 2% | [5]; at 33.0 µM 6% | [5]; [18] 45% | [5]; at 100.0 µM 64% | [6]; at 1.2 µM -2% | [6]; at 3.7 µM 0% | [6]; [17] -12% | [6]; at 11.0 µM 1% | [6]; at 33.0 µM 9% | [6]; [18] 33% | [6]; at 50.0 µM 45% | [7]; at 1.2 µM 1% | [7]; at 3.7 µM 0% | [7]; at 11.0 µM 4% | [7]; at 33.0 µM 13% | [8]; [17] -10% | [8]; [18] 64% | [9]; at 1.2 µM -3% | [9]; at 3.7 µM -8% | [9]; at 11.0 µM -8% | [9]; at 33.0 µM -7% | [9]; at 100.0 µM 53% | [10]; [17] 37% | [10]; [18] 60% | [10]; at 50.0 µM -4.25% | [11]; at 1.2 µM 0% | [11]; at 3.7 µM -1% | [11]; [17] -2% | [11]; at 11.0 µM -3% | [11]; at 33.0 µM 2% | [11]; [18] 69% | [11]; at 100.0 µM 61% | [12]; at 1.2 µM -2% | [12]; at 3.7 µM -3% | [12]; at 11.0 µM -1% | [12]; at 33.0 µM 25% | [13]; at 1.2 µM -1% | [13]; at 3.7 µM 0% | [13]; at 11.0 µM 0% | [13]; at 33.0 µM 12% | [13]; at 100.0 µM 69% | [14]; at 1.2 µM -4% | [14]; at 3.7 µM -5% | [14]; at 11.0 µM 3% | [14]; at 33.0 µM 25% | [15]; [17] -28% | [16]; at 1.2 µM -1% | [16]; at 3.7 µM -3% | [16]; at 11.0 µM -3% | [16]; at 33.0 µM 8% | [16]; at 100.0 µM 51%

COc1ccc(C(NCCNC(c2ccc(OC)c(OC)c2)c2cc3c(cc2O)OCO3)c2cc3c(cc2O)OCO3)cc1OC (stereo unspecified)
active: [1]; at 33.0 µM 89% | [1]; at 100.0 µM 99% | [2]; at 100.0 µM 99% | [3]; at 33.0 µM 87% | [3]; at 100.0 µM 97% | [4]; at 100.0 µM 99% | [5]; at 33.0 µM 74% | [5]; at 100.0 µM 99%
inactive: [1]; at 1.2 µM -1% | [1]; at 3.7 µM -6% | [1]; at 11.0 µM 7% | [2]; at 1.2 µM 4% | [2]; at 3.7 µM -2% | [2]; at 11.0 µM 2% | [2]; at 33.0 µM 29% | [3]; at 1.2 µM -6% | [3]; at 3.7 µM -11% | [3]; at 11.0 µM 10% | [4]; at 1.2 µM 2% | [4]; at 3.7 µM 4% | [4]; at 11.0 µM 3% | [4]; at 33.0 µM 3% | [5]; at 1.2 µM 4% | [5]; at 3.7 µM -10% | [5]; [17] -12% | [5]; at 11.0 µM 19% | [5]; [18] 7% | [5]; at 50.0 µM 38.2% | [6]; at 1.2 µM -1% | [6]; at 3.7 µM 1%
